# According to PMC11062922 (Nature Chemical Biology, 2023):
# Like-named read-outs stand apart in the source and are kept apart here.
# Legend:
# Design in all cases: species or system human, MV4-11 + K-562 + COLO205 + SK-N-BE2 + OVCAR-8
# [1] = tested on: AKT3; conditions: read-out: apparent Kd; compound concentrations:100 nM and 1000 nM (sheet 'Samples'); n = 1
# [2] = tested on: EPHB4; conditions: read-out: apparent Kd, n = 1
# [3] = tested on: ERCC2; conditions: read-out: apparent Kd, n = 1
# [4] = tested on: FER; conditions: read-out: apparent Kd; compound concentrations:100 nM and 1000 nM (sheet 'Samples'); n = 1
# [5] = tested on: PTK2B; conditions: read-out: apparent Kd; compound concentrations:100 nM and 1000 nM (sheet 'Samples'); n = 1
# [6] = tested on: TNK1; conditions: read-out: apparent Kd, n = 1
# [7] = tested on: TNK2; conditions: read-out: apparent Kd, n = 1
# [8] = tested on: AKT2; conditions: read-out: apparent Kd, compound concentrations: 100 nM and 1000 nM (sheet 'Samples'), n = 1
# [9] = tested on: CDK6; conditions: read-out: apparent Kd; compound concentrations: 100 nM and 1000 nM (sheet 'Samples'), CATDS: 0.161106478670141; n = 1
# [10] = tested on: MAP3K6; conditions: read-out: apparent Kd; compound concentrations: 100 nM and 1000 nM (sheet 'Samples'), CATDS: 0.18139897534285501; n = 1
# [11] = tested on: PIK3CA; conditions: read-out: apparent Kd; compound concentrations: 100 nM and 1000 nM (sheet 'Samples'), CATDS: 0.92567597438095595; n = 1
# [12] = tested on: TESK1; conditions: read-out: apparent Kd; compound concentrations: 100 nM and 1000 nM (sheet 'Samples'), CATDS: 0.16638994062749099; n = 1
# [13] = tested on: ATM; conditions: read-out: apparent Kd, compound concentrations: 100 nM and 1000 nM (sheet 'Samples'), n = 1
# [14] = tested on: CLK4; conditions: read-out: apparent Kd; compound concentrations: 100 nM and 1000 nM (sheet 'Samples'), CATDS: 0.213944296498185; n = 1
# [15] = tested on: CSNK1A1; conditions: read-out: apparent Kd; compound concentrations: 100 nM and 1000 nM (sheet 'Samples'), CATDS: 0.24083982314133201; n = 1
# [16] = tested on: CSNK1D; conditions: read-out: apparent Kd; compound concentrations: 100 nM and 1000 nM (sheet 'Samples'), CATDS: 0.19928215700528701; n = 1
# [17] = tested on: GAK; conditions: read-out: apparent Kd, compound concentrations: 100 nM and 1000 nM (sheet 'Samples'), n = 1
# [18] = tested on: NLK; conditions: read-out: apparent Kd; compound concentrations: 100 nM and 1000 nM (sheet 'Samples'), CATDS: 0.15655838953280801; n = 1
# [19] = tested on: RIPK2; conditions: read-out: apparent Kd; compound concentrations: 100 nM and 1000 nM (sheet 'Samples'), CATDS: 0.226668000101196; n = 1
# [20] = tested on: MAP2K3; conditions: read-out: apparent Kd; compound concentrations: 100 nM and 1000 nM (sheet 'Samples'), CATDS: 0.58030400025916395; n = 1
# [21] = tested on: CDC42BPG; conditions: read-out: apparent Kd; compound concentrations: 100 nM and 1000 nM (sheet 'Samples'), CATDS: 0.370471808138506; n = 1
# [22] = tested on: EPHB2; conditions: read-out: apparent Kd; compound concentrations: 100 nM and 1000 nM (sheet 'Samples'), CATDS: 5.4073383937865198E-2; n = 1
# [23] = tested on: MAPK11; conditions: read-out: apparent Kd; compound concentrations: 100 nM and 1000 nM (sheet 'Samples'), CATDS: 5.3024764927667702E-2; n = 1
# [24] = tested on: MAPK9; conditions: read-out: apparent Kd; compound concentrations: 100 nM and 1000 nM (sheet 'Samples'), CATDS: 4.8598107075800298E-2; n = 1
# [25] = tested on: PIK3CD; conditions: read-out: apparent Kd; compound concentrations: 100 nM and 1000 nM (sheet 'Samples'), CATDS: 0.17871618509773601; n = 1
# [26] = tested on: PRKAG1; conditions: read-out: apparent Kd; compound concentrations: 100 nM and 1000 nM (sheet 'Samples'), CATDS: 0.16537945718140701; n = 1
# [27] = tested on: PRKCQ; conditions: read-out: apparent Kd; compound concentrations: 100 nM and 1000 nM (sheet 'Samples'), CATDS: 0.173893551056024; n = 1
# [28] = tested on: RPS6KA6; conditions: read-out: apparent Kd; compound concentrations: 100 nM and 1000 nM (sheet 'Samples'), CATDS: 5.8254455151346002E-2; n = 1
# [29] = tested on: SRC; conditions: read-out: apparent Kd; compound concentrations: 100 nM and 1000 nM (sheet 'Samples'), CATDS: 5.8386134416648999E-2; n = 1
# [30] = compound concentrations:100 nM and 1000 nM (sheet 'Samples')
structure (smiles),measurement,setting,value
O=C(Nc1c(F)cccc1F)c1cc(C(=O)c2ccccc2F)c[nH]1 [GSK1326180A],potency estimated from few doses,[1],1.08 µM
same,potency estimated from few doses,[2]; [30],1.31 µM
same,potency estimated from few doses,[3]; [30],0.984 µM
same,potency estimated from few doses,[4],0.92 µM
same,potency estimated from few doses,[5],1.07 µM
same,potency estimated from few doses,[6]; [30],0.87 µM
same,potency estimated from few doses,[7]; [30],0.898 µM
CC(C)(C)c1ccc(C(=O)Nc2cn3cc(-c4cccnc4)ccc3n2)cc1 [TPKI-58],potency estimated from few doses,[8]; CATDS: 0.161552341020717,1.95 µM
same,potency estimated from few doses,[9],1.97 µM
same,potency estimated from few doses,[10],1.39 µM
same,potency estimated from few doses,[11],0.0177 µM
same,potency estimated from few doses,[12],1.79 µM
Cc1nc2sc3c(N)ncnc3c2c(C)c1C [RO4241984-000],potency estimated from few doses,[13]; CATDS: 0.46387822436217502,0.322 µM
same,potency estimated from few doses,[14],1.41 µM
same,potency estimated from few doses,[15],1.06 µM
same,potency estimated from few doses,[16],1.71 µM
COc1cc(Nc2ccnc3ccc(Br)cc23)cc(OC)c1OC [CA93.0],potency estimated from few doses,[13]; CATDS: 0.26072592490086599,0.205 µM
same,potency estimated from few doses,[17]; CATDS: 0.73237388981335505,0.0227 µM
same,potency estimated from few doses,[18],1.5 µM
same,potency estimated from few doses,[19],0.311 µM
Nc1c(C(=O)c2ccc(C#CCN3CCOCC3)cc2)cnn1-c1ccc(F)cc1 [RO1153136-000],potency estimated from few doses,[8]; CATDS: 0.43921962783060797,2.59 µM
same,potency estimated from few doses,[20],1.47 µM
CC(C)c1ccc(-c2cc(-c3c[nH]nc3-c3ccccn3)ccn2)cc1 [GW682841X],potency estimated from few doses,[13]; CATDS: 0.768793574743593,0.216 µM
same,potency estimated from few doses,[21],1.22 µM
CC(C)(O)CCc1cccc(C(=O)c2cnn(-c3ccc(F)cc3)c2N)c1 [RO3200935-000],potency estimated from few doses,[13]; CATDS: 0.124711216224064,0.182 µM
same,potency estimated from few doses,[22],1.31 µM
same,potency estimated from few doses,"[2]; compound concentrations: 100 nM and 1000 nM (sheet 'Samples'), CATDS: 6.1726409917068299E-2",0.862 µM
same,potency estimated from few doses,"[3]; compound concentrations: 100 nM and 1000 nM (sheet 'Samples'), CATDS: 5.5764348636942303E-2",1.18 µM
same,potency estimated from few doses,[17]; CATDS: 5.4131734373928597E-2,1.3 µM
same,potency estimated from few doses,[23],1.4 µM
same,potency estimated from few doses,[24],1.97 µM
same,potency estimated from few doses,[25],0.101 µM
same,potency estimated from few doses,[26],0.114 µM
same,potency estimated from few doses,[27],0.105 µM
same,potency estimated from few doses,[28],1.02 µM
same,potency estimated from few doses,[29],1.02 µM
same,potency estimated from few doses,"[6]; compound concentrations: 100 nM and 1000 nM (sheet 'Samples'), CATDS: 8.7272147556640506E-2",0.366 µM
same,potency estimated from few doses,"[7]; compound concentrations: 100 nM and 1000 nM (sheet 'Samples'), CATDS: 6.9926040964812697E-2",0.615 µM
